Compound activity from PubChem BioAssay.
USP30 block: blocks human USP30 ubiquitin-rhodamine cleavage; Q70CQ3; purified USP30, Ub-rhodamine cleavage fluorescence; inhibition, % at 25 µM; 47,000 tested, 5.3% active
Target sequence (Q70CQ3 whole entry, looked up): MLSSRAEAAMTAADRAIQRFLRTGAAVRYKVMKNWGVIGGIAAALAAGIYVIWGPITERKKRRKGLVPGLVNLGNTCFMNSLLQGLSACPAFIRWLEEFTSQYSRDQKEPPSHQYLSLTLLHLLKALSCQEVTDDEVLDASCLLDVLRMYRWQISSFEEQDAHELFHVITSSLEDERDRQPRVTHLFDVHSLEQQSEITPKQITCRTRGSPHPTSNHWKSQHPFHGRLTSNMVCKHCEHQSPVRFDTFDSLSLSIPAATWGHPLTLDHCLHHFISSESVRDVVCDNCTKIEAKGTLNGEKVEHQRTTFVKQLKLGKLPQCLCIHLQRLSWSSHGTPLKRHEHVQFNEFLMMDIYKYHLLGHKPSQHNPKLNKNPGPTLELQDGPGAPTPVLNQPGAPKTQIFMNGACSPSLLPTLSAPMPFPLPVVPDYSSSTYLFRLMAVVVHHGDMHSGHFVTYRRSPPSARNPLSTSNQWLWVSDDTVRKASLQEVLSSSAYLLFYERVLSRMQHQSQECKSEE
USP28 block: inhibitors of human USP28 deubiquitinase | Q96RU2 | purified USP28, Ub-rhodamine cleavage fluorescence, 30 min | inhibition, % at 25 µM | 47,000 tested, 3% active | AID 1645857
Each line names hits and unclear results; the compound was inactive in the other large screens. An excerpt weighted towards active compounds, which were near 7% of everything screened. No stated cut-off is given here; in the data, active means inhibition above about 30%; inactive means the rest.

Cc1ccc(-n2c(C)c(CNCCc3ccccc3)c(C(=O)O)c2C)cc1	none
O=C(Nc1ccc(S(=O)(=O)Nc2cc(Cl)cc(Cl)c2)cc1)c1c(F)cccc1Cl	none
O=C1CN(C(=O)COC(=O)C(c2ccccc2)c2ccccc2)c2ccccc2N1	USP28 block 32.2
O=C(CCc1nc(CSc2nnc(-c3ccccc3)o2)no1)Nc1ccccc1F	none
Cc1c(S(=O)(=O)c2ccccc2)c(-n2cccc2)n(CCCn2ccnc2)c1C	none
O=C(COc1ccc(Cl)cc1)Nc1ccc(S(=O)(=O)Nc2ccccc2)cc1	USP30 block 38
COCCCNC(=O)C1c2ccccc2C(=O)N(Cc2ccccc2)C12CCCC2 (stereo not given)	none
COc1ccccc1Nc1cc(C(=O)NCCc2ccccc2)c2ccccc2n1	none
O=C(Nc1cc(C(F)(F)F)cc(C(F)(F)F)c1)c1c(F)cccc1Cl	USP30 block 33, USP28 block 33
Fc1cccc(Oc2nc(CN3CCOCC3)nc3sc4c(c23)CCCC4)c1	none
CCOc1ccc(N(C)C(=O)[C@H]2[C@@H]3C[C@@H]4[C@H]2C(=O)O[C@@H]4C3)cc1	none
CC(=O)c1ccc(S(=O)(=O)N2CCN(c3nnnn3-c3ccccc3)CC2)cc1	none
Cc1ccc(Cn2nnc(-c3ccccc3Cl)n2)cc1	USP28 block 64.3
COc1cccc(-c2ccnc3[nH]c(=O)[nH]c(=O)c23)c1	USP30 block 63
CCn1c(SCCOc2ccccc2)nnc1-c1ccc2c(c1)OCCO2	USP28 block 31
Cc1ccccc1NC(=O)Cc1nc(-c2cccc3ccccc23)cs1	none
COc1ccccc1CNC(=O)CCC1CCCC1	none
COc1cc(OCC(=O)NC(C)C)cc2c1C(=O)O[C@@H](C)CCCC(=O)CCCCC2	none
CC(C)N1CCN(c2ccc3ccc(C(=O)N4CCN(C)CC4)cn23)CC1	none
CN1CCCN(C(=O)c2ccccc2)c2nc3ccccc3nc21	none
Cc1ccc(-n2ccnc(NC(=O)c3ccccn3)c2=O)cc1C	none
CC(C)CCn1c(CN2CCc3ccccc3C2)nc2c1c(=O)n(C)c(=O)n2C	none
Cc1cccc(-c2nc(C(N)=O)c3[nH]c(=O)n(-c4ccccc4)c3n2)c1	none
Cc1ccc(C(=O)N2CCOC(c3ccccc3)C2)cc1C (stereo not given)	none
CCCn1c(=O)c2nscc2n(CC(=O)NCc2ccc(C)cc2)c1=O	USP30 block 42.3
O=C(c1cnccn1)N1CCCC1c1ccnc(Nc2cnccn2)n1 (stereo not given)	none
CC(C)c1ccc(N2CCN(Cc3cccnc3)C2=O)cc1	none
NC(=O)c1nnn(-c2ccc(NC(=O)c3ccc(F)c(F)c3)cc2)n1	none
C=C[C@@]1(C)CC[C@@]2(C)[C@@H](CC[C@]3(C)C(C)=C(O)C(=O)C[C@H]23)C1	USP30 block 37
C=C[C@]1(C)CC[C@]2(C)[C@@H](C1)[C@@H](O)C[C@H]1[C@]3(C)CCC[C@@]12OC3=O	none
Cc1ccnn1CCC(=O)N1C[C@@H](c2cc(F)cc(F)c2)[C@@]2(CCCCC(=O)N2)C1	none
O=C(Nc1ccc(F)cc1F)c1cnc(N2CCOCC2)nc1	none
O=C(CSc1ccc2nnc(-c3ccncc3)n2n1)Nc1cccc(C(F)(F)F)c1	none
Cc1ccc(-c2nc(CNC(=O)Cc3ccccc3)cs2)cc1	none
CC(=O)N1CCCC(c2nc(C)cc(-c3cc(F)ccc3C(=O)O)n2)C1 (stereo not given)	USP30 block 64
O=c1c2cnc(N3CCOCC3)nc2ccn1CC1CCCO1 (stereo not given)	none
CN(C)S(=O)(=O)c1cccc(COc2ccc(C#N)cc2)c1	none
CC(C)CN1Cc2c(C(=O)N3CCCCC3)ncn2-c2ccccc2S1(=O)=O	none
COc1ccc(NC(=O)c2cc3n(n2)CCCC3)cc1	none
O=C(Cn1c(=O)n(Cc2ccncc2)c(=O)c2ncccc21)Nc1cccc(F)c1	none
Cc1cccc(CNC(=O)CCc2nc3c(C)cccc3c(=O)n2C)c1	none
C[C@H]1[C@H](C)CCC23CC[C@]4(C)[C@@](C=CC5[C@@]6(C)CC[C@H](O)C(C)(C)[C@@H]6CC[C@]54C)(OC2=O)[C@H]13 (stereo not given in full)	USP30 block 56, USP28 block 38
COc1cccc(CNC(=O)N2CCC3(CC2)CC(=O)c2ccccc2O3)c1	none
O=c1c2cc([N+](=O)[O-])ccc2nc(CN2CCN(CCO)CC2)n1-c1ccccc1F	none
CSc1cccc(NC(=O)c2ccc(-c3cncnc3)nc2)c1	none
O=C1N(Cc2ccc(F)cc2)CCN1c1ccc(C(F)(F)F)cn1	USP28 block 65
C[C@]12C(=O)N(c3ccc(C(=O)NCc4ccco4)cc3)C(=O)N1CCc1c2[nH]c2ccccc12	none
Fc1cccc(Cn2c(/C=C/c3ccccc3Cl)nc3ccccc32)c1	none
CCC1(c2ccccc2)NC(=O)N(CC(=O)N(c2ccccc2)C(C)C)C1=O (stereo not given)	USP30 block 36.9
COC(=O)c1sccc1NC(=O)Cc1nc(-c2ccc(OC)cc2)no1	none
COC(=O)c1ccc(CSc2nnc(/C=C/c3ccccc3)o2)cc1	none
CCn1c(SCc2nc(-c3ccccc3C)no2)nnc1-c1ccccc1	none
O=C(CCc1nc(CSc2nc3ccccc3o2)no1)Nc1ccccc1F	USP28 block 47.6
CN1[C@@H](CCC(=O)N2CCN(c3ccccn3)CC2)CNC(=O)[C@@H]2[C@H]1CCN2C1CCCCC1	none
CC(C)(C)N(Cc1ccccc1)C(=O)CSc1nnnn1-c1ccccc1	none
COc1ccc(/C=N/OCc2nc3c4c(ncn3n2)Oc2c(c(C)nn2-c2ccccc2)C4c2ccco2)cc1 (stereo not given)	USP30 block 42
Cc1cc(C)n2ncc(C(=O)NCCc3ccc(Cl)cc3)c2n1	USP28 block 30
CC(=O)c1ccc(NC(=O)CSc2nc3sc4c(c3c(=O)n2-c2ccc(Cl)cc2)CCN(C)C4)cc1	none
COc1ccccc1OCCCCn1c(C2CC(=O)N(c3ccccc3F)C2)nc2ccccc21 (stereo not given)	USP30 block 39.0
C[C@]12C(=O)N(c3ccc(C(=O)NCc4ccc(F)cc4)cc3)C(=O)N1CCc1c2[nH]c2ccccc12	USP30 block 52.0
O=C(CCc1c[nH]c2ccccc12)Nc1ccc(N2CCOCC2)cc1	USP30 block 33, USP28 block 62
c1ccc(Nc2cc(C3CCCNC3)ccn2)nc1 (stereo not given)	none
O=C1N(Cc2ccc(F)cc2)CCN1c1ccc2c(c1)CCC2	USP30 block 31, USP28 block 52
O=[N+]([O-])c1cccc(CSc2nnc(/C=C/c3ccccc3)o2)c1	USP28 block 58
O=C(CSc1ncnc2c1sc1nc(-c3ccccc3)c3c(c12)CCC3)Nc1ccc(Cl)cc1	none
Cc1ccc(NC(=O)Cn2c3ncccc3c(=O)n2-c2cccc(Cl)c2)cc1	none
COc1ccccc1N1CCN(C(=O)c2ccc3c(c2)N(Cc2cc(C)ccc2C)C(=O)c2ccccc2S3=O)CC1 (stereo not given)	USP30 block 50.8
CNc1cc(C)nc(C2COCCN2C(=O)c2ccnn2C(C)C)n1 (stereo not given)	none
COc1ccccc1NS(=O)(=O)c1ccc(NC(=O)c2cc3c(C)nn(-c4ccccc4)c3s2)cc1	none
O=C(NC1CC1)c1ccn(-c2ccc3ccc(-c4ccncc4)cn23)n1	none
c1ccc(Cc2nnc(N3CCOCC3)c3ccccc23)cc1	USP28 block 34.0
O=C(NCc1ccco1)C1CCN(c2cncnc2N2CCCC2)CC1	none
